High-throughput results as filed in PubChem.
Sampled rows, rich in hits. Any-hit rate of the full collection: about 11%.
15-hLO inh – 15-hLO (ALOX15) enzyme inhibition | Potency, µM (top dose mostly 57.1 µM), actives largely listed as inhibitors | AID 887 | actives 1.4% (n = 74,000) | purified 15hLO-1, xylenol orange hydroperoxide absorbance; further: nearly all actives have a fitted effect of over 55% in size
Target sequence (P16050 whole entry, looked up): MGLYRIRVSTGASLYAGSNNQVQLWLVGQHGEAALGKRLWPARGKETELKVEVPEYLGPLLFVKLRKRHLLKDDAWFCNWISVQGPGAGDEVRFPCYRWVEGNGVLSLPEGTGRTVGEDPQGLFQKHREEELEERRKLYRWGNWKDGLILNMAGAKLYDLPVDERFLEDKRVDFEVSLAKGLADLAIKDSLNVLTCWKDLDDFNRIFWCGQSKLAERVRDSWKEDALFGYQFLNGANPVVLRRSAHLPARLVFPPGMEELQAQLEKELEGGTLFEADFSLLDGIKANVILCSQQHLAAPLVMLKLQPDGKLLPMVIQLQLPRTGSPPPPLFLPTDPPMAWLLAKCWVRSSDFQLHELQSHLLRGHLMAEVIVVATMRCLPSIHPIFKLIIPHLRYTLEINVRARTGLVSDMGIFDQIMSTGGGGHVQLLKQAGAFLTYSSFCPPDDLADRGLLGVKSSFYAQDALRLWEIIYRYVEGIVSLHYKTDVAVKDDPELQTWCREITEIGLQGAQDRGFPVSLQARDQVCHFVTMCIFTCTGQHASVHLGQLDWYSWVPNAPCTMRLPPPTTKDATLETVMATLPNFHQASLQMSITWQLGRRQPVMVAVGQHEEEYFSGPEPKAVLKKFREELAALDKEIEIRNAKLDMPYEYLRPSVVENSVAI
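Compounds were preincubated 15 min at room temperature with 40 nM purified human enzyme (25 mM Hepes pH 7.5, 0.01% Triton X-100); 50 uM arachidonic acid reacted 6 min. Fe-xylenol orange detection, 30 min, absorbance ratio 573/405 nm.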
HSD17B inh – HSD17B dehydrogenase inhibition. actives 7.6% (n = 75,000). recombinant HSD17B10, NADH fluorescence kinetic. Potency, µM (doses to about 57.1 µM), hits mostly inhibitors. Q99714;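 further: the protocol describes HADH2 (HSD17B10) and not the HSD17B4 of the title; nearly all actives have a fitted effect of over 70% in size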
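Enzyme plus compound, 15 min room temperature; substrate mix added (NAD+ 1 mM, beta-hydroxybutyryl-CoA 90 uM final); plates read kinetically for NADH fluorescence. HADH2 was His-tagged, E. coli-derived, 20 nM.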
ERK AVP inh – inhibitors of vasopressin-stimulated ERK signaling pathway. HEK293-V1b, vasopressin-stimulated pERK AlphaScreen. Potency, µM (titrated, usually from 57.5 µM), most hits filed as inhibitors. actives 0.99% (n = 72,000). AID 995; further: nearly all actives have a fitted effect of over 55% in size
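Overnight-seeded V1b-HEK293 cells in 1% FBS got compound, then vasopressin (25 nM final, 5 min, 37C), then lysis buffer. AlphaScreen detection of phospho-ERK; activity normalized to basal and full-stimulation controls.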
PK Bst – modulators of Bacillus stearothermophilus pyruvate kinase. actives 1.2% (n = 51,000). Potency, µM. purified pyruvate kinase, luminescence ATP production; ribose 5-phosphate activator present at AC10. AID 361; in the data active means potency below about 11 µM; inconclusive means mostly about 12 µM to 25 µM;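 the screen sought inhibitors and activators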
Luciferase inh – firefly luciferase inhibition; actives 2.2% (n = 72,000); P08659; purified firefly luciferase, luminescence, 8 min; Potency, µM (top dose mostly 57.1 µM), actives largely listed as inhibitors; further: nearly all actives have a fitted effect of over 40% in size
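Substrate buffer containing 10 uM ATP (pH 7.2 imidazole, Mg2+, KCl, detergent, BSA) is dispensed, compound pinned in, then luciferase/luciferin detector mix added. After 8 min at ambient temperature, light output is measured.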
HADH2 inhib – blocks human hydroxyacyl-CoA dehydrogenase type II | actives 3.4% (n = 73,000) | Potency, µM (top dose mostly 57.1 µM), most hits filed as inhibitors | recombinant HADH2, NADH fluorescence, beta-hydroxybutyryl-CoA | Q99714; further: nearly all actives have a fitted effect of over 60% in size
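20 nM HADH2 + cpd, 15 min RT; add 1 mM NAD+/90 uM beta-hydroxybutyryl-CoA; kinetic fluorescence 360/450 nm, 4 min. Tris-HCl pH 9.0, 0.01% Tween-20.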
Each line names hits and unclear results; the compound was inactive in the other large screens; ! = not active in a repeat. Unless noted, the call rests on the fitted dose curve; in most records, active means well fitted curve in the direction sought with a large enough effect; inconclusive means small, poorly fitted or top-dose-only effect, or another doubt; inactive means no such curve, though single readings can be large; an effect the other way counts as inactive or inconclusive.

O=C(c1cnccn1)N1CCC2(CC1)CN(Cc1nccs1)C2	none (no result: PK Bst)
Nc1nc(N)c2[nH]cnc2n1 (tested in a mixture with another compound)	none (no result: PK Bst)
CN(CCc1ccc(Cl)c(Cl)c1)CCN1CCCC1	none (no result: PK Bst)
Cc1nn(-c2ccccn2)c2c1-c1nc(N)ncc1CC2	HSD17B inh 32µM, PK Bst inconclusive, Luciferase inh 10µM, HADH2 inhib 25µM
CCCCN1CCC[C@@H]1CNC(=O)c1cc(C#N)c2ccccc2c1OC	15-hLO inh inconclusive (no result: PK Bst)
O=C(Cc1cc(=O)oc2cc(O)ccc12)NCC1CCC(C(=O)O)CC1 (stereo not given)	HSD17B inh 15.8µM
O=C(O)/C=C/c1ccc(O)c(O)c1	HSD17B inh inconclusive, HADH2 inhib 2µM
CC(C)OCCCN1CN(S(=O)(=O)c2ccccc2)c2nc3ccccc3nc21	15-hLO inh inconclusive, HSD17B inh inconclusive
CCOC(=O)Cc1csc(NC(=O)c2ccc(Br)s2)n1	none (no result: PK Bst)
CN1CCN(Cc2c(O)ccc3c(=O)c(Oc4ccccc4Cl)c(C(F)(F)F)oc23)CC1	15-hLO inh inconclusive, HSD17B inh inconclusive (no result: PK Bst)
CC(C)OCCCn1c(-c2ccco2)nc2nc3ccccc3nc21	HSD17B inh 32µM, HADH2 inhib 1.6µM
CCOC(=O)CCCCC1=CC2=CC(=O)C(C)(O)C(=O)C2=CO1 (stereo not given)	none (no result: PK Bst, Luciferase inh)
Cc1c(C(=O)OC2CCC(C)CC2)[nH]c2c1C(=O)CCC2 (stereo not given)	Luciferase inh 15.8µM (no result: PK Bst)
O=C(c1cnccn1)N1CCC2(CC1)CCN(c1ccccc1)CC2	none (no result: PK Bst)
NCCC(=O)N[C@H](Cc1cnc[nH]1)C(=O)O	none (no result: PK Bst, Luciferase inh, HADH2 inhib)
c1csc(CNc2nc(-c3ccoc3)nc3ccccc23)c1	15-hLO inh inconclusive, HADH2 inhib 15.8µM (no result: PK Bst)
CCNc1ncc2nc(-c3cccs3)c(=O)n(CCC#N)c2n1	HSD17B inh 25µM, ERK AVP inh 5µM (no result: PK Bst)
CCC(C)(C)NC(=O)C(c1ccc(F)cc1)N(Cc1ccco1)C(=O)c1snc(C(N)=O)c1N (stereo not given)	HSD17B inh 25µM
COc1ccccc1-c1nccc(NCc2cccc(C)c2)n1	none (no result: PK Bst)
Cc1ccc(CCNC(=O)C2CCCN(S(=O)(=O)c3cccc4nsnc34)C2)cc1 (stereo not given)	HSD17B inh 25µM, HADH2 inhib inconclusive
CCCCN(CC)CCNC(=O)c1cc2c(C)nc3ccccc3c2o1	none (no result: PK Bst)
CN(Cc1ccccc1)c1oc(-c2ccco2)nc1C#N	HSD17B inh 31.6µM, HADH2 inhib inconclusive
COC(=O)NC(/C(C(=O)OC)=C(\C)NCc1ccccc1)c1ccc(Cl)cc1 (stereo not given)	none (no result: PK Bst, Luciferase inh)
CCCn1c(C)nc2c(N(CCN(CC)CC)CCN(CC)CC)nc(C)nc21	none (no result: PK Bst, Luciferase inh)
CN1C(=O)CSc2ccc(NC(=O)N3CCN(c4ccccn4)CC3)cc21	HSD17B inh 31.6µM, ERK AVP inh inconclusive
COc1ccc(NC(=O)c2oc3ccccc3c2NC(=O)C(C)(C)C)cc1	none
O=S(=O)(c1ccccc1)N1CCC2(CCCN(c3ncccn3)C2)CC1	ERK AVP inh inconclusive (no result: PK Bst)
CC[C@]1(O)C[C@H]2CN(CCc3c([nH]c4ccccc34)[C@](C(=O)OC)(c3cc4c(cc3OC)N(C)[C@@H]3[C@](O)(C(=O)OC)[C@H](OC(C)=O)[C@]5(CC)C=CCN6CC[C@]43[C@@H]65)C2)C1	15-hLO inh inconclusive, ERK AVP inh inconclusive (no result: PK Bst)
Cc1cc(C)nc(N(C#N)CC(=O)N2CCC(C(N)=O)CC2)n1	PK Bst inconclusive, Luciferase inh 7.94µM
COCCn1c(-c2ccco2)nc2nc3ccccc3nc21	HSD17B inh 32µM, HADH2 inhib 10µM
O=C1c2ccccc2-c2ccc(N(Cc3ccc(Br)cc3)Cc3ccc(Br)cc3)cc21	ERK AVP inh 4µM (no result: PK Bst)
Cc1noc(C)c1C(=O)N1CCC2(CC1)CN(c1ncccn1)C2	HSD17B inh inconclusive (no result: PK Bst)
CC(C)(C)NC(=O)COC(=O)c1snc(C(=O)NC2CCCCC2)c1N	HSD17B inh 25µM
O=C(c1csnn1)N1CCC2(CCCN(Cc3ccccc3)C2)CC1	none (no result: PK Bst)
c1cncc(CNc2nc(-c3ccoc3)nc3ccccc23)c1	15-hLO inh inconclusive, ERK AVP inh inconclusive, HADH2 inhib 15.8µM (no result: PK Bst)
O=C(Cc1ccccc1)Nc1ccc2oc(-c3ccncc3)nc2c1	HSD17B inh 25µM
CCCS(=O)(=O)c1c(S(=O)(=O)CCC)c2c(N)cccn2c1C(=O)c1ccc(F)cc1	15-hLO inh 10µM, HSD17B inh 5.01µM, ERK AVP inh inconclusive, HADH2 inhib inconclusive
O=C(Nc1cnccn1)c1cccc(C(F)(F)F)c1	15-hLO inh inconclusive, HSD17B inh 16µM, Luciferase inh inconclusive
CC(C)Cn1c(N)c(C(=O)COC(=O)c2cc(-c3ccco3)nc3ccccc23)c(=O)n(C)c1=O	15-hLO inh inconclusive, HSD17B inh 15.8µM, HADH2 inhib 7.94µM
CSc1ccc(C2C(C#N)=C(N)N(c3ccccc3)C3=C2C(=O)CCC3)cc1 (stereo not given)	HADH2 inhib inconclusive
CC(C)[C@@H](CC(=O)N[C@@H]1CCCC[C@H]1C(=O)N[C@H](CC(=O)N[C@@H](CCC(=O)O)CC(=O)O)Cc1ccccc1)NC(=O)C[C@H](CO)NC(=O)[C@@H]1CNCC[C@H]1N	none (no result: 15-hLO inh, HSD17B inh, ERK AVP inh, PK Bst, Luciferase inh)
COc1cccc2sc(N)nc12	none (no result: PK Bst, Luciferase inh)
COc1cccc(C2CC(=O)N3CN(c4cccc(Cl)c4C)CSC3=C2C#N)c1OC (stereo not given)	15-hLO inh inconclusive, HSD17B inh inconclusive, HADH2 inhib 1.6µM (no result: PK Bst)
CSC1=C(C#N)C(c2cccs2)CC(=O)N1C (stereo not given)	none
COCCCn1c(=N)c(C(=O)NCc2ccc3c(c2)OCO3)cc2c(=O)n3cccc(C)c3nc21	none
Cc1cccc2cc3c(N)c(C(=O)N4CCOCC4)sc3nc12	15-hLO inh inconclusive, PK Bst inconclusive, Luciferase inh 16µM
CN(C)c1ccc(Nc2nc(-c3cccnc3)cs2)cc1	ERK AVP inh inconclusive, Luciferase inh 0.63µM (no result: PK Bst)
O=c1[nH]c2ccc(S(=O)(=O)N3CCN(C4CCCCC4)CC3)cc2[nH]c1=O	HSD17B inh 31.6µM, HADH2 inhib inconclusive
Nc1nnnn1/N=C/c1ccco1	none (no result: 15-hLO inh, HSD17B inh, ERK AVP inh, HADH2 inhib)
CN(C)c1oc(-c2ccco2)nc1C#N	HSD17B inh 31.6µM, HADH2 inhib 25.1µM
CC1CN(C(=O)CSc2ncnc3sccc23)CC(C)O1 (stereo not given)	none
CN1CCN(c2ncc3nc(CCc4ccccc4)c(=O)n(C4CC4)c3n2)CC1	none (no result: PK Bst)
O=C(O)c1c[nH]c2c(ccc3[nH]cc(C(=O)O)c(=O)c32)c1=O	HSD17B inh inconclusive (no result: PK Bst)
Cc1c(-c2nc(N)nc(C3CC3)c2C)nc(N)nc1C1CC1	none (no result: PK Bst)
Cc1ccc(C)c(S(=O)(=O)C(C#N)c2nc3ccccc3nc2N2CCCC2)c1 (stereo not given)	15-hLO inh 12.6µM, HSD17B inh 31.6µM, ERK AVP inh inconclusive
CCSC1(SCC)N=C(N)C2(C#N)C(c3ccccc3)NC3=C(CCC3)C12C#N (stereo not given)	none
